From article PMC7826789 (International Journal of Molecular Sciences, 2021)

What was measured:
Details in all cases: Compound Concentration (nM):1000
CSNK2A2 = test system: CSNK2A2
CTK = test system: T1, CTK
T1 construct: gene MATK

DAPK1 = test system: DAPK1
DAPK2 = test system: DAPK2
DAPK3 = test system: DAPK3
DCAMKL1 = test system: T2, DCAMKL1
T2 construct: gene DCLK1

DCAMKL2 = test system: T3, DCAMKL2
T3 construct: gene DCLK2

DCAMKL3 = test system: T4, DCAMKL3
T4 construct: gene DCLK3

DDR1 = test system: DDR1
DDR2 = test system: DDR2
DLK = test system: T5, DLK
T5 construct: gene MAP3K12

DMPK2 = test system: T6, DMPK2
T6 construct: gene CDC42BPG

DMPK = test system: DMPK
DRAK1 = test system: T7, DRAK1
T7 construct: gene STK17A

DRAK2 = test system: T8, DRAK2
T8 construct: gene STK17B

DYRK1A = test system: DYRK1A
DYRK1B = test system: DYRK1B
DYRK2 = test system: DYRK2
EGFR(E746-A750del) = test system: EGFR(E746-A750del)
EGFR(G719C) = test system: EGFR(G719C)
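Further: KINOMEscan scanMAX binding as percent activity remaining versus control; lower means stronger binding.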

| Structure (SMILES) | Percent Control (CSNK2A2) [%] | Percent Control (CTK) [%] | Percent Control (DAPK1) [%] | Percent Control (DAPK2) [%] | Percent Control (DAPK3) [%] | Percent Control (DCAMKL1) [%] | Percent Control (DCAMKL2) [%] | Percent Control (DCAMKL3) [%] | Percent Control (DDR1) [%] | Percent Control (DDR2) [%] | Percent Control (DLK) [%] | Percent Control (DMPK2) [%] | Percent Control (DMPK) [%] | Percent Control (DRAK1) [%] | Percent Control (DRAK2) [%] | Percent Control (DYRK1A) [%] | Percent Control (DYRK1B) [%] | Percent Control (DYRK2) [%] | Percent Control (EGFR(E746-A750del)) [%] | Percent Control (EGFR(G719C)) [%] |
| --- | --- | --- | --- | --- | --- | --- | --- | --- | --- | --- | --- | --- | --- | --- | --- | --- | --- | --- | --- | --- |
| CN1CCN(C(=O)c2ccc(NC(=O)Nc3ccc(N(C)c4ccnc(Nc5ccc(CS(C)(=O)=O)cc5)n4)cc3)cc2)CC1.Cl [GW830263A] | 63 | 100 | 95 | 100 | 100 | 97 | 79 | 100 | 0 | 0 | 30 | 64 | 100 | 100 | 100 | 62 | 91 | 75 | 87 | 95 |
| COc1ccccc1-c1cc(/C=C2\C(=O)Nc3ncc(Br)cc32)cc(Br)c1O [GW442130X] | 72 | 99 | 100 | 88 | 88 | 100 | 100 | 89 | 92 | 100 | 100 | 100 | 100 | 85 | 100 | 59 | 68 | 95 | 100 | 100 |
| COc1cccc(-c2c[nH]c3c(N/N=C/c4ccncc4)ncnc23)c1 [GW814408X] | 1.5 | 100 | 100 | 100 | 100 | 100 | 100 | 56 | 86 | 60 | 87 | 82 | 100 | 17 | 32 | 7.6 | 24 | 8.3 | 12 | 27 |
| Cl.O=S1CCN(Cc2ccc(-c3ccc4ncnc(Nc5ccc(OCc6ccccc6)c(F)c5)c4c3)o2)CC1 [GW576924A] | 100 | 100 | 100 | 100 | 100 | 89 | 100 | 100 | 100 | 100 | 90 | 100 | 100 | 100 | 100 | 100 | 100 | 91 | 14 | 0 |
| O=C1Nc2ccc(C(=O)c3ccco3)cc2C1=Cc1cc(Cl)c(O)c(Cl)c1 [GW406108X] | 19 | 92 | 22 | 9.2 | 10 | 80 | 94 | 100 | 100 | 93 | 42 | 100 | 100 | 80 | 32 | 0.4 | 1.9 | 41 | 86 | 73 |
| CN(C)c1cc2c(Nc3ccc4c(cnn4Cc4ccccc4)c3)ncnc2cn1 [GW282974X] | 65 | 100 | 100 | 91 | 100 | 85 | 100 | 100 | 66 | 100 | 82 | 48 | 95 | 69 | 100 | 93 | 100 | 73 | – | – |
| CC(C)COC(=O)c1ccc2c(c1)/C(=C/Nc1ccc(S(N)(=O)=O)cc1)C(=O)N2 [GW416981X] | 1.5 | 100 | 24 | 9.4 | 9.8 | 38 | 100 | 4.6 | 100 | 100 | 14 | 100 | 100 | 0.3 | 5.5 | 26 | 45 | 18 | 82 | 4.6 |
| CCS(=O)(=O)c1ccc(OC)c(Nc2ncc(-c3cccc(F)c3)o2)c1 [GW621970X] | 1.4 | 100 | 100 | 100 | 100 | 100 | 98 | 100 | 55 | 100 | 71 | 100 | 100 | 100 | 100 | 61 | 67 | 41 | 73 | 100 |
| COc1ccc2c(-c3ccnc(Nc4cccc(OC(F)(F)F)c4)n3)cnn2n1 [GW810372X] | 59 | 100 | 100 | 98 | 100 | 100 | 100 | 100 | 100 | 100 | 92 | 100 | 100 | 81 | 100 | 35 | 13 | 45 | 99 | 97 |
| COc1cc(N2CCN(C(C)C)CC2)ccc1Nc1nc(Nc2ccc(F)cc2C(=O)NC[C@@H](O)CO)c2cc[nH]c2n1 [GSK1392956A] | 88 | 95 | 13 | 6.8 | 4.3 | 78 | 100 | 100 | 98 | 100 | 77 | 75 | 100 | 87 | 93 | 53 | 75 | 24 | 74 | 94 |
